Source: PubChem BioAssay (NCATS)
Inconclusive results are not listed. The source made the active and inactive calls. Unless noted, calls come from the whole dose curve; as a rule, active = well fitted curve in the direction sought with a large enough effect; inconclusive = small, poorly fitted or top-dose-only effect, or another doubt; inactive = no such curve, though single readings can be large; an effect the other way counts as inactive or inconclusive.

Key:
Furin (Homo sapiens) = Furin (Homo sapiens) (UniProt P09958); experiment: Furin counterscreen qHTS for Zika virus inhibitors (AID 1347149);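 note: purified recombinant full-length human furin enzyme at 5 nM; fluorescence gain from furin cutting a BOC-RVRR-AMC peptide substrate over 15 min; top concentration of the series differs between compounds; nearly all actives have a fitted effect of over 70% in size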
Chain of Furin (Homo sapiens) (P09958 whole entry, looked up): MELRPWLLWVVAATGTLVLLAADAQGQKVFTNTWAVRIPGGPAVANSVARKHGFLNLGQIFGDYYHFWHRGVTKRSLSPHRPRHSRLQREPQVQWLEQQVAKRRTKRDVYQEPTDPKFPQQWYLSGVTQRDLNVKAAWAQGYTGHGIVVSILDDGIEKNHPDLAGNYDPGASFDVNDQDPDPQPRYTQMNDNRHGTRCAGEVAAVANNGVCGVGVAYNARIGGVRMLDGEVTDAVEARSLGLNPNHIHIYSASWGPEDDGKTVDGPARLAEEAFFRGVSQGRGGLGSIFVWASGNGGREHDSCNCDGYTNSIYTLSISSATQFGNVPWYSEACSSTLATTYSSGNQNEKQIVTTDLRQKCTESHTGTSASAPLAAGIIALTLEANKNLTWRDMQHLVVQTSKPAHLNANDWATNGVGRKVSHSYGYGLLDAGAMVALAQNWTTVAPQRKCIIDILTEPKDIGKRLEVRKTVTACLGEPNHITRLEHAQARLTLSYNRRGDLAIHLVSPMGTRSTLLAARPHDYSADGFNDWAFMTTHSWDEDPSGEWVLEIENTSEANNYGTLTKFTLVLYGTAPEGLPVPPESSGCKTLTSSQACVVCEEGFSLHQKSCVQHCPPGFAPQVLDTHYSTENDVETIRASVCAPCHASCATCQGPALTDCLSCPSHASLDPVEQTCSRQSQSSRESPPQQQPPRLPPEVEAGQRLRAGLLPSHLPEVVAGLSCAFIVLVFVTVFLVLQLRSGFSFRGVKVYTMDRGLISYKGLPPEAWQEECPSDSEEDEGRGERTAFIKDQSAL
Outline: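 Counterscreen measures cleavage of 2 microM BOC-RVRR-AMC, below its ~15 microM Km, by 5 nM full-length human furin at pH 7.0 after a 15-min compound preincubation. Inhibition derives from the 15-min fluorescence increase at 37C.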

[1] = test system: Zika virus NS2B-NS3 protease (linked); experiment: 384 well plate NINDS AMC confirmatory qHTS for Zika virus inhibitors (AID 1347163);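 note: linked protease at 5 30 or 60 nM final depending on run; fluorescence of AMC released from Ac-VKTGKR-AMC peptide cleaved by the protease; top concentration of the series differs between compounds; nearly all actives have a fitted effect of over 50% in size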
Outline: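 Fluorescence at 355/460 nm was read after 25 minutes of cleavage of 30 microM Ac-VKTGKR-AMC at room temperature, in the dark. Before substrate addition, compounds (up to 1 mM final) sat ~15 minutes with 5, 30 or 60 nM linked protease. Signals were normalized to no-enzyme and no-inhibitor wells.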

[2] = test system: Zika virus NS2B-NS3 protease (linked construct); experiment: 384 well plate NINDS Rhodamine confirmatory qHTS for Zika virus inhibitors (AID 1347164);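 note: fluorescence from protease cleavage of Ac-LKRR-rhodamine 110 substrate; nearly all actives have a fitted effect of over 65% in size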; note: potency is the fitted concentration of half-maximal effect
Outline: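 Linked protease at a final 5 nM, 30 nM or 60 nM was preincubated ~15 min with compounds, then given 10 microM Ac-LKRR-Rhodamine 110. Fluorescence (ex 485/em 538 nm) after 25 min in the dark at room temperature.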

[3] = Tertiary RLuc qRT-PCR qHTS assay for Zika virus inhibitors (AID 1347169); note: nearly all actives have a fitted effect of over 55% in size; note: potency is the fitted concentration of half-maximal effect
Outline: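 Vero cells (1,000 per well) plated overnight at 37 degrees C, treated with compound in DMSO, then infected with recombinant ZIKV-RLuc (Cambodian) at MOI 1-2 for 48-72 hrs. Live-cell Renilla luciferase substrate added; luminescence read after 1-1.5 hrs.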

[4] = Confirmation and Secondary Assay for Modulators of Hemoglobin Beta Chain Splicing at IVS2 654 locus (AID 910);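 note: HeLa cells stably carrying EGFP split by mutant beta-globin IVS2-654 intron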
Outline: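 HeLa cells stably expressing EGFP interrupted by β-globin IVS2-654 intron, seeded overnight in Opti-MEM/2% FCS, then treated 2 days at 37 °C. Restored splicing read as total peak GFP intensity per well by laser scanning cytometry (488 nm excitation, 500–520 nm emission); 500 nM antisense PNA as control.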

[5] = Confirmation and Secondary Assay for Modulators of Hemoglobin Beta Chain Splicing at IVS2 705 locus (AID 930);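 note: HeLa cells stably expressing the EGFP-705 splicing reporter; GFP fluorescence per well restored by corrected splicing of the IVS2-705 intron in EGFP; series mostly up to about 46 µM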
Outline: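 HeLa IVS2-705 EGFP reporter cells, 500/well, compound 2 d at 37C; correct splicing yields fluorescent EGFP. Control: 500 nM antisense PNA. Read-out: total peak GFP intensity.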

[6] = target: Ubiquitin carboxyl-terminal hydrolase 1 (Homo sapiens) (UniProt O94782); experiment: Inhibitors of USP1/UAF1: Pilot qHTS (AID 504865); note: nearly all actives have a fitted effect of over 35% in size; note: potency is the fitted concentration of half-maximal effect
Chain of Ubiquitin carboxyl-terminal hydrolase 1 (Homo sapiens) (O94782 whole entry, looked up): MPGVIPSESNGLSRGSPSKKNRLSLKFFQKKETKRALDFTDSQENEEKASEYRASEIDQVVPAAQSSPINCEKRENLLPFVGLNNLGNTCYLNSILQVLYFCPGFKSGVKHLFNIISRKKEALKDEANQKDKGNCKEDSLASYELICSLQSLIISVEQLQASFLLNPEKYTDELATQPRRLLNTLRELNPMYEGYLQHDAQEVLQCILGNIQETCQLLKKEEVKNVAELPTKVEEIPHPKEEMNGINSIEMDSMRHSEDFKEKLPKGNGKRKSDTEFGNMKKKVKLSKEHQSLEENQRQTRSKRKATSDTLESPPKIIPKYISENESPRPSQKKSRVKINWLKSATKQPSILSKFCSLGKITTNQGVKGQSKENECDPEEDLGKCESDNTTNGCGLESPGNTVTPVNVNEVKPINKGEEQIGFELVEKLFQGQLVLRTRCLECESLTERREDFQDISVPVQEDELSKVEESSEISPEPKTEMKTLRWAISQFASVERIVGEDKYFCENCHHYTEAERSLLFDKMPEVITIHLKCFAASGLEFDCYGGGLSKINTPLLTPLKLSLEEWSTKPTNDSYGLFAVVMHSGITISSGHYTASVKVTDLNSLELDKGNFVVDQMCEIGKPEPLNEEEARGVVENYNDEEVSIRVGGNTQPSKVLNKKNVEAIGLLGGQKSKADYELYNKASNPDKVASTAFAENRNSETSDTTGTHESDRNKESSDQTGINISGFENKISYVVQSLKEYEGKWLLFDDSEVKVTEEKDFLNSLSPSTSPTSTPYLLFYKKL
Outline: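 USP1/UAF1 complex (1nM) preincubated with compound 15 min at room temperature, then Ub-Rho substrate (150nM final) added. Fluorescence read kinetically at 480/540 nm, 6 reads every 60 seconds. Buffer: 50mM HEPES pH 7.8, 0.5mM EDTA, 0.1 mg/ml BSA, 1mM TCEP, 0.01% Tween-20.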

[7] = Confirmatory screen NINDS Rhodamine qHTS for Zika virus inhibitors (AID 1347161); note: potency is the fitted concentration of half-maximal effect; nearly all actives have a fitted effect of over 60% in size
Outline: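 Single-chain NS2B-NS3 protease, 25 nM, pH 8.0; compounds preincubated 15 min. Activity: Rhodamine110 release from 1.5 microM substrate over 15 min, room temperature, data fitted to 4-parameter Hill.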

[8] = target: Rap guanine nucleotide exchange factor 3 (Homo sapiens) (UniProt O95398); experiment: Confirmatory qHTS for antagonist of cAMP-regulated guanine nucleotide exchange factor 3 (EPAC1) (AID 1645880); note: nearly all actives have a fitted effect of over 55% in size
Chain of Rap guanine nucleotide exchange factor 3 (Homo sapiens) (O95398 whole entry, looked up): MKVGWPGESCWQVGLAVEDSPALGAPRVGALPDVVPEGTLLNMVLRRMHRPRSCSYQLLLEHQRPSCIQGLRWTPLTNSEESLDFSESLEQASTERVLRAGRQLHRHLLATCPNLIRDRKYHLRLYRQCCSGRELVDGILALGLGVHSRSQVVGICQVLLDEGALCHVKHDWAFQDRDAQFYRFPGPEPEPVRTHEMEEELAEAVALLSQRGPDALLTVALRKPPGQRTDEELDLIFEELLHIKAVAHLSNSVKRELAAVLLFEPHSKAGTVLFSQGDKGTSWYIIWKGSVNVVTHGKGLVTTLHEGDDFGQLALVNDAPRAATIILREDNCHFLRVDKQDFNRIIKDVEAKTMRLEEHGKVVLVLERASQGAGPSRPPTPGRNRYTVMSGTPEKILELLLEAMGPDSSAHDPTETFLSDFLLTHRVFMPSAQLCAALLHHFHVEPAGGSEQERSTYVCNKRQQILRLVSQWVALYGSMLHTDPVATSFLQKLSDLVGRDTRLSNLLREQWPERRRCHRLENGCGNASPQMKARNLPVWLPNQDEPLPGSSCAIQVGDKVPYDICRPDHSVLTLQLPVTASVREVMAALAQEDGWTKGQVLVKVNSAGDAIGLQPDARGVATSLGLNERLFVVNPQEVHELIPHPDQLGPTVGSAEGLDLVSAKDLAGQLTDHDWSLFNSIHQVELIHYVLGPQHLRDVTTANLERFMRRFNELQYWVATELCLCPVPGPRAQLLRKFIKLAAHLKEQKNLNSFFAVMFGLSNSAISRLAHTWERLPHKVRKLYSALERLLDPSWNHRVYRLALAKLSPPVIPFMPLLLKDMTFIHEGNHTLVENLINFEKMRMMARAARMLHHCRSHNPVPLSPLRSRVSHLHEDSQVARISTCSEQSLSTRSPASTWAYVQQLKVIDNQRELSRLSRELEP
Outline: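 Released BODIPY-GDP fluoresces less than Rap1-bound BODIPY-GDP; the signal is followed at 480/540 nm at 5-min intervals over 30 min, after 5 min at room temperature. Reactions contain 100 nM EPAC1, 250 nM RAP1B-BODIPY-GDP and 50 uM GDP; results are normalized to ATA and DMSO.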

[9] = target: Rap guanine nucleotide exchange factor 4 (Homo sapiens) (UniProt Q8WZA2); experiment: Confirmatory qHTS for agonist of cAMP-regulated guanine nucleotide exchange factor 4 (EPAC2) (AID 1645884);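 note: nucleotide exchange releases bodipy-GDP from Rap1 and this lowers its fluorescence; nearly all actives have a fitted effect of over 65% in size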
Chain of Rap guanine nucleotide exchange factor 4 (Homo sapiens) (Q8WZA2 whole entry, looked up): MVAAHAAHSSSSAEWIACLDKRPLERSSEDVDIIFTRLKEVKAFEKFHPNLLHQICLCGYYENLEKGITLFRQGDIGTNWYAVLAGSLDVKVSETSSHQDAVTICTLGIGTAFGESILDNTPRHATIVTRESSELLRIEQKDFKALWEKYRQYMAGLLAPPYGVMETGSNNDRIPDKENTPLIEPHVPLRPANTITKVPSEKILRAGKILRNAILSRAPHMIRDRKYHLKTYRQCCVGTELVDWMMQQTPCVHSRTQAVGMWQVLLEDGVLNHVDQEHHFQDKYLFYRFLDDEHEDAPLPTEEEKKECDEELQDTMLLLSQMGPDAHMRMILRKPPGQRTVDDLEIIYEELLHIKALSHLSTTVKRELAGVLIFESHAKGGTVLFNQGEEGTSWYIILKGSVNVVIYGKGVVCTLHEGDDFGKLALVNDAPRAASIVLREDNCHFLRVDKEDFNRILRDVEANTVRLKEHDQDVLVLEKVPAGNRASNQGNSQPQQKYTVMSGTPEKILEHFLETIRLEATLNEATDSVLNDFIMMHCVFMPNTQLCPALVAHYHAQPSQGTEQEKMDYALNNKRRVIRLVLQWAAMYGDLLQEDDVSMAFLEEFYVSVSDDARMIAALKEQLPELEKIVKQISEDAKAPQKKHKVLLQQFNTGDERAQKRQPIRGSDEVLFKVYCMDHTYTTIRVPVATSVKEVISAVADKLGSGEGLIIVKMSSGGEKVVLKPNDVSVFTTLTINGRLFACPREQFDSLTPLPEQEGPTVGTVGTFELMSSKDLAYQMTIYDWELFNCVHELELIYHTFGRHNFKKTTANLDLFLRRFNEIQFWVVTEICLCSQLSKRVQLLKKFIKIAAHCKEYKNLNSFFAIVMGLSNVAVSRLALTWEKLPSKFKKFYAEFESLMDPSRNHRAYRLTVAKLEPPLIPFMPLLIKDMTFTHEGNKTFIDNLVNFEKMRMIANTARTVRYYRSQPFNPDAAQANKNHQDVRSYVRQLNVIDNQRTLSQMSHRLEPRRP

[10] = target: Rap guanine nucleotide exchange factor 4 (Homo sapiens) (UniProt Q8WZA2); experiment: Confirmatory qHTS for antagonist of cAMP-regulated guanine nucleotide exchange factor 4 (EPAC2) (AID 1645885); note: potency is the fitted concentration of half-maximal effect; nearly all actives have a fitted effect of over 25% in size
[11] = target: Rap guanine nucleotide exchange factor 3 (Homo sapiens) (UniProt O95398); experiment: Counterscreen qHTS for antagonist of cAMP-regulated guanine nucleotide exchange factor 3 (EPAC1) (AID 1645888)
Outline: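 Rap1B–BODIPY-GDP (250 nM) with 50 uM GDP; compounds pin-transferred to 9.74 nM–152 uM final (activator) or from 7.32 nM upwards (inhibitor). Fluorescence Ex/Em 480/540 nm read at 5 and 30 min, then after adding cAMP or buffer, at room temperature.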

[12] = qHTS Assay for Lipid Storage Modulators (AID 1519; calls by dose curve; note: potency is the fitted concentration of half-maximal effect); conditions: Drosophila S3 cells, BODIPY lipid droplet/cell ratio, laser cytometry, cells loaded with oleic acid
Outline: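 Cells seeded at 5,000 per well were treated with compounds over a concentration series and loaded with oleic acid (400 uM, as added). Lipid droplet fluorescence (488 nm excitation, 500-530 nm channel) was read by laser-scanning cytometry and normalized to 20 uM Triacsin C.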

[13] = test system: Zika virus NS2B-NS3 protease (linked construct); experiment: Confirmatory screen NINDS AMC qHTS for Zika virus inhibitors (AID 1347152); note: potency is the fitted concentration of half-maximal effect; nearly all actives have a fitted effect of over 70% in size
Outline: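 Purified NS2B-NS3 protease with NS2B hydrophilic domain linked to NS3 protease domain by flexible linker, 1 nM final in 10 mM Tris-HCl pH 8.0, 0.01% Tween 20. Compounds preincubated 15 min, room temperature; Bz-Nle-KRR-AMC 10 microM (Km 18.3 µM); 15-min fluorescence change, 4-parameter Hill fit.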

[14] = test system: Zika virus NS2B-NS3 protease (unlinked complex); experiment: Confirmatory screen GU AMC qHTS for Zika virus inhibitors (AID 1347153);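 note: enzyme at 25 nM with substrate at 10 µM below its Km of 18.3 µM; potency is the fitted concentration of half-maximal effect; nearly all actives have a fitted effect of over 70% in size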
Outline: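 Noncovalent NS2B hydrophilic domain/NS3 protease complex (25 nM) in 10 mM Tris-HCl pH 8.0, 0.01% Tween 20 was preincubated 15 min at room temperature with compounds. Then 10 µM AMC substrate (Km 18.3 µM) was added; fluorescence was read over 15 min and fitted to a 4-parameter Hill equation.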

[15] = Vero cells viability qHTS for Zika virus inhibitors (AID 1347167)
Outline: (§1)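 qHTS titration; 24-48 h compound exposure, 37 degrees C/5% CO2; DMEM, 4% FBS; CellTiter Glo ATP luminescence.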

[16] = HepG2 cells viability qHTS for Zika virus inhibitors (AID 1347168)
Outline: as §1

[17] = Primary qHTS for small molecule stabilizers of the endoplasmic reticulum resident proteome: Secreted ER Calcium Modulated Protein (SERCaMP) assay (AID 1508630)
Outline: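 The SH-SY5Y reporter protocol was run at 3 concentrations up to 38.3 uM (primary) or 11 concentrations (follow-up): 16 h compound, 100 nM thapsigargin for 4 h, then extracellular luciferase luminescence.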

[18] = target: Cytochrome P450 2C9 (Homo sapiens) (UniProt P11712); experiment: Cytochrome P450 family 2 subfamily C member 9 (CYP2C9) small molecule antagonists: luciferase biochemical (cell-free) qHTS assay (AID 1645842; active = well fitted curve in the direction sought with a large enough effect in the repeat runs; an effect the other way counts as inactive or inconclusive; note: potency is the fitted concentration of half-maximal effect; nearly all actives have a fitted effect of over 55% in size)
Chain of Cytochrome P450 2C9 (Homo sapiens) (P11712 whole entry, looked up): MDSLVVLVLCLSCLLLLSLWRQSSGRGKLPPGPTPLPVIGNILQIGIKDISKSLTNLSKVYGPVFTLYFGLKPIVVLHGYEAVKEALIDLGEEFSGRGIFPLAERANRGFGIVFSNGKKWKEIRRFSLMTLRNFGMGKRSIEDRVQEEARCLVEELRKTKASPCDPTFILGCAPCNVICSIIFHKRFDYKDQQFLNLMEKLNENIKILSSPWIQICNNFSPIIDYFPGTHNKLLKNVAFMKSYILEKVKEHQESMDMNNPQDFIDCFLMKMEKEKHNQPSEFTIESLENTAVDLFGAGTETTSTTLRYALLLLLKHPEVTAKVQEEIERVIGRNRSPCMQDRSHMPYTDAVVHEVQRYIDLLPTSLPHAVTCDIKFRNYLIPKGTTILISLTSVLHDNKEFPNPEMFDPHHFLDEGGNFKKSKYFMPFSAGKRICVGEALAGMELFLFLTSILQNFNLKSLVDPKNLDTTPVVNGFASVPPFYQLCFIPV
Outline: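 P450-Glo CYP2C9 system: proluciferin substrate with enzyme in mix containing 0.4% BSA, 10 min at room temperature, then NADPH regeneration solution added and incubated 1 h at 37C. Detection reagent stopped reaction; luminescence read after 20 min as RLU.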

[19] = target: Rap guanine nucleotide exchange factor 3 (Homo sapiens) (UniProt O95398); experiment: Confirmatory qHTS for agonist of cAMP-regulated guanine nucleotide exchange factor 3 (EPAC1) (AID 1645881);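 note: EPAC1 catalysed release of BODIPY-GDP from Rap1B seen as fluorescence loss; nearly all actives have a fitted effect of over 75% in size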
[20] = target: Glutathione peroxidase 1 (Homo sapiens) (UniProt P07203); experiment: Primary qHTS Assay for Inhibitors of Recombinant Selenoprotein Glutathione Peroxidase 1 (GPX1) (AID 1845191); note: nearly all actives have a fitted effect of over 65% in size
Chain of Glutathione peroxidase 1 (Homo sapiens) (P07203 whole entry, looked up): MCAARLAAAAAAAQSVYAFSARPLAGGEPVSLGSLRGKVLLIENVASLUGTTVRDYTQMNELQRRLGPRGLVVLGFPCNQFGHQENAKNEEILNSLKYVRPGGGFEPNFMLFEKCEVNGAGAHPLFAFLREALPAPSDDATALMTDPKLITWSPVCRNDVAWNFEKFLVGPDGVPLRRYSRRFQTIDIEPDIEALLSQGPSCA
Outline: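 GR-coupled readout: NADPH consumption tracked by fluorescence, ex 340/em 450 nm, at t=0 and after 15 min at RT. Final mix 10 nM GPX1, 1 mM GSH, 0.5 mM CHP, 0.5 mM NADPH, 100 nM GR, 0.01% BSA, following 30 min enzyme–compound preincubation.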

[21] = target: Phospholipid hydroperoxide glutathione peroxidase GPX4 (Homo sapiens) (UniProt P36969); experiment: Primary qHTS Assay for Inhibitors of Recombinant Selenoprotein Glutathione Peroxidase 4 (GPX4) (AID 1845192); conditions: outcome: dose series up to 50 µM unless noted; note: potency is the fitted concentration of half-maximal effect; nearly all actives have a fitted effect of over 65% in size
Chain of Phospholipid hydroperoxide glutathione peroxidase GPX4 (Homo sapiens) (P36969 whole entry, looked up): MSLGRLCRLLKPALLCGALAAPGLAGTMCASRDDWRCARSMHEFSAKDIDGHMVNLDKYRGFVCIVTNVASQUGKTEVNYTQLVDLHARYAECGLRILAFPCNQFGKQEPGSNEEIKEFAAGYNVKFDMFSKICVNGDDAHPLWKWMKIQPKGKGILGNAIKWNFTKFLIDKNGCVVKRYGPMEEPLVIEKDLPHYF
Outline: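 Steps: GPX4 plus compound, 30 min RT; add GR/GSH/NADPH master mix; start with cumene hydroperoxide; read 340/450 nm fluorescence at 0 and 15 min. Finals were 200 nM GPX4, 1 mM GSH, 0.5 mM CHP, 0.5 mM NADPH, 100 nM GR.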

CC(Oc1ccccc1)C(=O)Nc1ccc(C(=O)OCc2cc(=O)n3nc(C4CC4)sc3n2)cc1 (stereo not drawn)
inactive: Potency (Furin (Homo sapiens)) | Potency [1] | Potency [2] | Potency [3]

NC(Cc1cc(I)c(Oc2ccc(O)c(I)c2)c(I)c1)C(=O)O (stereo not drawn)
inactive: outcome [4] | outcome [5] | Potency [6] | Potency (Furin (Homo sapiens)) | Potency [3]

CCCCCCc1cc2cc(-c3nnc(-c4cccc(Cl)c4)o3)c(=O)oc2cc1O
inactive: Potency (Furin (Homo sapiens)) | Potency [8] | outcome [9] | outcome [11]
active: Potency [7] 3.55 µM | Potency [10] 7.57 µM

CCOc1nc2cccc(C(=O)OC(C)OC(=O)OC3CCCCC3)c2n1Cc1ccc(-c2ccccc2-c2nn[nH]n2)cc1 (stereo not drawn)
inactive: outcome [5] | Potency [15] | Potency [16] | Potency [17] | outcome [19] | outcome [9] | Potency [20]
-28.3%: max response ([12]; measured here: cell count channel max response)
-78.8%: max response ([12]; measured here: lipid channel max response)
active: Potency [12] 7.94 µM | Potency [6] 22.4 µM | Potency [13] 12.1 µM | Potency [14] 17.1 µM | Potency [7] 1.24 µM | Potency [2] 12.6 µM | Potency [3] 14.7 µM | Potency [18] 4.77 µM | Potency [21] 7.94 µM
